# Assay results taken from the supplement of paper PMC6897291.
# System: U-2932
# Assay: growth inhibition by drug alone (1 - RLU/untreated control) (fraction); higher = stronger inhibition
# Conditions: 177Lu-lilotomab satetraxetan 0 ug/ml
# Experimental: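 U-2932 ABC-DLBCL cells were pretreated or not for 18 h with 1 ug/ml 177Lu-lilotomab satetraxetan (600 MBq/mg), washed and seeded (3000 cells/well) on 384-well plates pre-printed with the Selleck Cambridge Cancer Compound library. Viability was read by RealTime-Glo luminescence on days 3-6 after seeding. Effect = 1 - RLU/mean RLU of the 48 untreated no-drug control wells per plate; Bliss score = (M-E)/(1-Fa), with E the expected Bliss-additive effect.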
Structure (SMILES),"growth inhibition by drug alone (10 nM, time (day): 3)","growth inhibition by drug alone (10 nM, time (day): 4)","growth inhibition by drug alone (10 nM, time (day): 5)","growth inhibition by drug alone (10 nM, time (day): 6)","growth inhibition by drug alone (1000 nM, time (day): 3)","growth inhibition by drug alone (1000 nM, time (day): 4)","growth inhibition by drug alone (1000 nM, time (day): 5)","growth inhibition by drug alone (1000 nM, time (day): 6)"
COc1cc2ncnc(-n3nc(-c4ccccn4)nc3N)c2cc1OC,0.133,0.114,0.0839,0.0512,0.057,0.0631,0.00213,-0.164
COc1ccc(C2CC(c3ccccc3)=NN2c2ccc(S(N)(=O)=O)cc2)cc1 (stereo not given),0.0454,0.0281,-0.0412,-0.122,-0.0544,0.00397,-0.0999,-0.129
COc1cc2nccc(Oc3ccc(NC(=O)NC4CC4)c(Cl)c3)c2cc1C(N)=O [E7080 (Lenvatinib)],-0.0768,-0.0782,-0.0262,0.0583,-0.0598,-0.0139,-0.0471,0.0893
CC(=O)Nc1nc(C)c(-c2ccc(Cl)c(S(=O)(=O)NCCO)c2)s1,0.075,0.0569,0.00221,-0.159,0.302,0.29,0.248,0.307
CC(NC(=O)c1ccccc1/N=C/c1c(O)ccc2ccccc12)c1ccccc1 (stereo not given) [Sirtinol],0.0874,0.0846,0.0103,-0.0559,0.00453,0.0486,-0.0294,-0.196
